HCMV inh = inhibitors of human cytomegalovirus | activity change, negative = inhibition, % at 57.5 µM | HFF cells, HCMV-luciferase reporter, 72 h; active compounds read low | actives 4.5% (n = 410,000); in the data active = activity change below about -60%; inconclusive = no clear call, values can overlap the other calls; inactive = above about -39%
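Human foreskin fibroblasts infected with luciferase-reporter HCMV at MOI 1 PFU/cell, compounds at two doses. Luciferase measured 72 h post infection; normalized to buffer-only basal and Salinomycin (10uM) controls.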
LASV entry inh = Lassa virus entry inhibition. Lassa virus pseudotype entry inhibition, cell reporter. actives 1.2% (n = 300,000). Potency, µM (titrated, usually from 37.9 µM), without a hit: at the highest dose activity change, negative = inhibition, hits mostly inhibitors; calls by dose curve; tested in HEK293 cells; also: potency is read from the fitted curve at half-maximal effect; nearly all actives have a fitted effect of over 50% in size
Marburg entry inh = blocks Marburg virus binding to or entry into cells; actives 1.8% (n = 300,000); Marburg virus pseudotyped entry inhibition, cell reporter; AID 540276; Potency, µM (series often up to 37.8 µM), without a hit: at the highest dose activity change, negative = inhibition, usual class: inhibitors; calls by dose curve; tested in HEK293 cells; also: potency is read from the fitted curve at half-maximal effect
Pf growth 96h = P. falciparum growth inhibition at 96 hours. P. falciparum luciferase reporter growth, 96 h. Potency, µM (highest dose often 28.7 µM), for the others: top-dose activity change, negative = inhibition, most hits filed as inhibitors. actives 6.9% (n = 320,000). AID 504834; also: potency is read from the fitted curve at half-maximal effect
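P. falciparum expressing integrated firefly luciferase, in erythrocytes at 2% hematocrit, 0.05% parasitemia, incubated with compounds 96 h at 37 C, 5% CO2. Growth inhibition read as loss of luminescence; two-generation exposure targets delayed-death apicoplast inhibitors.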
Pf growth 48h = P. falciparum growth inhibition at 48 hours (one generation); P. falciparum luciferase growth in erythrocytes, 48 h; Potency, µM (top dose mostly 28.7 µM), for the others: at the highest dose activity change, negative = inhibition, hits mostly inhibitors; actives 5.9% (n = 310,000); also: potency is read from the fitted curve at half-maximal effect
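Erythrocytes infected with P. falciparum carrying an integrated firefly luciferase reporter (2% hematocrit, 0.1% parasitemia final) were exposed to compounds in RPMI 1640 with 0.5% Albumax at 37 C, 5% CO2. Growth inhibition was scored as reduced luminescence.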
HCV inhibitor = blocks hepatitis C virus. Huh7.5.1 HCVcc-Cre infection, luciferase reporter, 44 h. Potency, µM (doses to about 41.8 µM), for the others: top-dose activity change, negative = inhibition, usual class: inhibitors. actives 3.4% (n = 340,000). AID 651820; also: potency is read from the fitted curve at half-maximal effect
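Reporter virus HCVcc-Cre (~0.5 moi) infects cells exposed to compound; seeding density 1,000 cells/well with 4 h settling beforehand. Luminescence, 15 sec read, taken 44 h post-infection following a 15 min RT substrate incubation.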
Starred values were filed as active, the others as inactive; ? = inconclusive; · = no result given; + = active, no number; [ ] = remark or other dose. Most compounds without a hit are left out; they make up all but 14% or so of the library. Unless noted, calls follow the shape of the dose curve; as a rule, active = well fitted inhibition curve with a large enough effect; inconclusive = small, poorly fitted or top-dose-only effect, or another doubt; inactive = no such curve, though single readings can be large or run the other way. % is scaled to controls: 0 for no effect and ±100 for the full control effect.

SMILES	HCMV inh	LASV entry inh	Marburg entry inh	Pf growth 96h	Pf growth 48h	HCV inhibitor
CCCCCCC(=O)Nc1nc(C)c(-c2csc(Nc3cc(Cl)ccc3C)n2)s1	-4	·	·	?	?	-7%[8.37 µM]
CCOC(=O)/C(=C\c1ccccc1)C(=O)CCN1CCOCC1	24	-4%[46.1 µM]	12%	·	·	10µM*
COc1cc(-c2cnc3c(NC(C)=O)cc(-c4cccc(C(=O)NCCO)c4)cn23)cc(OC)c1OC	35	·	·	·	·	·
Cc1ccc(S(=O)(=O)NCC(c2ccco2)N2CCN(c3ccccc3F)CC2)cc1 (stereo not drawn)	?	-13%[46.1 µM]	·	·	·	·
CCc1c(C)sc2nc(C(C)C)nc(SCC(=O)N3CCc4ccccc4C3)c12	-90*	21µM*	?	13µM*	12µM*	?
Cc1ccc(C(=O)NC(=S)NNC(=O)c2ccccc2)cc1	7	·	·	?	22%	-2%
O=C(NCc1ccccc1F)c1cccc(NC(=O)N2CCSc3ncccc32)c1	+	1%[46.1 µM]	·	·	·	·
O=c1c2cnn(-c3ccc(F)cc3)c2ncn1Cc1ccccc1Cl	-2	-2%[46.1 µM]	?	·	·	·
CCc1nnc(NC(=O)CSc2nc(C)cc(C)c2C#N)s1	22	?	7.9µM*	16%	115%[5.75 µM]	-2%
CC1CC(=O)Nc2ccccc2N1S(=O)(=O)c1ccc(F)cc1F (stereo not drawn)	22	-17%	2%[46.1 µM]	?	2.3µM*	3%
O=C(CP(=O)(c1ccccc1)c1ccccc1)Nc1nc2ccc(Cl)cc2s1	9	?	?	-4%	?	?
CCOC(=O)C1(Cc2ccc(Cl)cc2)CCN(C(C)Cc2ccc(O)c(OC)c2)CC1 (stereo not drawn)	-63*	·	·	?	?	10µM*
CC(=O)c1cc(-c2ccccc2)n(CC(=O)Nc2ccc(C)cc2C)c1C	+	3%[46.1 µM]	·	·	·	·
Cc1nc(CN(C)C(=O)c2cc(COc3ccc4ncccc4c3)on2)cs1	-65*	?	?	-23%	-18%	?
CC(=Nc1ccccc1O)c1sc2ccccc2c1O	37	·	·	15µM*	?	?
CN(c1ccc(C(=O)Nc2ccc(Cl)cn2)cc1)S(=O)(=O)c1ccccc1	-66*	·	·	-27%	-13%	11µM*
CCc1nnc(SC(CC)C(=O)Nc2ccc(OC)c(Cl)c2)c2cc3occc3n12 (stereo not drawn)	?	-18%[46.1 µM]	·	·	·	·
CC1(C(=O)NS(=O)(=O)C2CC2)CCN(C(=O)c2cc(F)cc(F)c2)C1 (stereo not drawn)	13	·	·	·	·	·
COc1ccc(C(=O)C(C(=O)Nc2c(C)cccc2C)N(C(=O)Cc2ccc([N+](=O)[O-])cc2)c2ccccc2)cc1 (stereo not drawn)	-6	·	·	·	·	·
COc1ccc(-c2noc(C3CCCN(C(=O)c4ccccc4OC)C3)n2)cc1 (stereo not drawn)	-84*	-24%[46.1 µM]	?	?	-13%	?
Cc1ccc2nc(-c3ccncc3)cc(C(=O)NCc3ccccc3F)c2c1	·	·	·	15µM*	?	-21%
Cc1cc(NC(=O)c2ccc(Cl)cc2)ccc1NC(=O)c1ccccc1Cl	-12	0%	0%	3.7µM*	12%	?
COc1ccc(NC(=O)COC(=O)COc2cccc(Br)c2)cc1OC	-36	-2%	14%[46.1 µM]	29%	8%	22%
O=C(CN(c1ccccc1)S(=O)(=O)c1ccccc1)Nc1ccccc1C(=O)NCc1ccco1	-62*	?	?	157%	0%	?
Cc1cccc(NC(=O)CSc2nc3[nH]ncc3c(=O)n2-c2ccccc2)c1	·	-15%	-30%	7.4µM*	-8%	·
CC(Oc1ccc(C(=O)c2ccccc2)cc1)C(=O)Nc1ccc(S(N)(=O)=O)cc1 (stereo not drawn)	-68*	-5%	?	?	?	?
CCOC(=O)/C(=C\Nc1cccc(OCc2ccccc2)c1)NC(=O)c1ccccc1	-60*	·	·	·	·	·
CCC(=O)N1CCc2cc(Br)cc(S(=O)(=O)N3CCC(C(=O)Nc4cccc(C)c4)CC3)c21	-15	-27%[46.1 µM]	-23%[46.1 µM]	·	·	·
